Hits are enriched below; roughly 7.9% of the tested compounds scored in any of these assays.
Marburg entry inh – qHTS for inhibitors of binding or entry into cells for Marburg Virus. Marburg virus pseudotyped entry inhibition, cell reporter. Potency, µM (doses to about 37.8 µM), without a hit: at the highest dose activity change, negative = inhibition, actives largely listed as inhibitors. 300,000 compounds, 1.8% hits. AID 540276, 2011; calls by dose curve; tested in HEK293 cells; further: potency means the concentration at half of the fitted maximal effect
HCMV inh – qHTS Assay for inhibitors of the human cytomegalovirus (HCMV) | HFF cells, HCMV-luciferase reporter, 72 h; stronger effect = lower value | activity change, negative = inhibition, % at 57.5 µM | 410,000 compounds, 4.5% hits | AID 1259415, 2018; in the data active means activity change below about -60%; inconclusive means no clear call, values can overlap the other calls; inactive means above about -39%
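Human foreskin fibroblasts infected with luciferase-reporter HCMV at MOI 1 PFU/cell, compounds at two doses. Luciferase measured 72 h post infection; normalized to buffer-only basal and Salinomycin (10uM) controls.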
FMDV antiviral – High Throughput Screening for Foot and Mouth Disease Virus Antivirals | FMDV antiviral cell-based qHTS | Potency, µM (highest dose often 57.9 µM), for the others: at the highest dose activity change, negative = inhibition, usual class: inhibitors | 410,000 compounds, 1.2% hits; calls by dose curve; tested in HEK293T cells; further: read-out not given here; potency means the concentration at half of the fitted maximal effect; nearly all actives have a fitted effect of over 45% in size
HCV inhibitor – qHTS Assay for Inhibitors of Hepatitis C Virus (HCV). Huh7.5.1 HCVcc-Cre infection, luciferase reporter, 44 h. Potency, µM (titrated, usually from 41.8 µM), for the others: at the top dose activity change, negative = inhibition, most hits filed as inhibitors. 340,000 compounds, 3.4% hits; active means well fitted inhibition curve with a large enough effect; inconclusive means small, poorly fitted or top-dose-only effect, or another doubt; inactive means no such curve, though single readings can be large or run the other way; further: potency means the concentration at half of the fitted maximal effect
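Compounds are dispensed onto cells plated 4 h earlier at 1,000 per well, with HCVcc-Cre virus (about 0.5 moi) added next. Following 44 h of culture, luminescent signal is measured for 15 sec after 15 min with substrate at room temperature.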
Lassa entry inh – qHTS for Inhibitors of binding or entry into cells for Lassa Virus. Potency, µM (titrated, usually from 37.9 µM), without a hit: at the top dose activity change, negative = inhibition, hits mostly inhibitors. Lassa virus pseudotype entry inhibition, cell reporter. AID 540256, 2011. 300,000 compounds, 1.2% hits; calls by dose curve; tested in HEK293 cells; further: potency means the concentration at half of the fitted maximal effect; nearly all actives have a fitted effect of over 50% in size
Starred values were filed as active, the others as inactive; ? = inconclusive; / = no result given; ! = not active in a repeat; [ ] = remark or other dose. On the % scale 0 is the no-effect control and ±100 the full control effect.

SMILES	Marburg entry inh	HCMV inh	FMDV antiviral	HCV inhibitor	Lassa entry inh
C(=N\Nc1ccc2ccccc2n1)/c1ccc2c(c1)OCCO2	/	-90*	?	3%	/
CN1/C(=C\C(=O)CSc2nnc(N)s2)C(C)(C)c2ccccc21	?	?	?	-8%	?
Cc1ccccc1OCC(=O)Nc1cccc(NC(=O)c2ccco2)c1	0%	-35	?	?	-26%
CCCOc1ccc(Nc2cc(C)nc(C)n2)cc1	22%[46.1 µM]	34	24%	/	9%[46.1 µM]
CN(C)S(=O)(=O)c1ccc2c(c1)c(=O)c(C(=O)N1CCN(c3cccc(Cl)c3)CC1)cn2C	?	-7	-4%	/	-2%[46.1 µM]
COc1ccc(CN2CCN(CCSc3ccc(C)cc3)CC2)c(OC)c1OC	/	26	?	14µM*	/
CCCC(=O)N1CCN(c2ccc(NC(=O)c3ccco3)cc2)CC1	25%	12	29%	3.2µM*	28%
CCc1nc(Sc2nc(C)cc(C)n2)c2oc3ccccc3c2n1	?	-86*	-30%	?	-7%
CCCOc1ccc(CN2C(=O)C(=O)c3cccc(C)c32)cc1	?	-19	-13%	/	-20%[46.1 µM]
Brc1cccc(-c2n[nH]c(-c3ccccc3)n2)c1	-24%	121	4%	?	-7%
Nc1ncnc2c1ncn2[C@@H]1O[C@H](COP(=O)(O)O)[C@@H](O)[C@H]1O	/	45	5%	0.56µM*	/
CCC1CN(CCNC(=O)c2ccnc(Cl)c2)Cc2cc(OC)ccc2O1 (stereo unspecified)	/	/	66%	/	/
COc1ccc(-c2sc3ccccc3c2C#CCO)cc1	/	?	-23%	28µM*	/
CCOC(=O)c1cc(C)sc1NC(=O)CSc1nccn1C	28%	?	0%	13µM*	-12%
CCCCN(C(=O)c1c(C)noc1C)c1c(N)n(CCC)c(=O)[nH]c1=O	/	-12	-12%	12%	/
CC1C(=O)N(Cc2cn(CCC3OCCCO3)nn2)CCS(=O)(=O)N1Cc1ccc(-c2ccc(Cl)cc2)cc1 (stereo unspecified)	/	?	11µM*	/	/
O=C(NCCCN1CCOCC1)c1cc(Cl)ccc1OCc1ccccc1	?	-22	-11%	/	7%
COc1ccc(C(=O)OCC(=O)N2CCN(C(=O)c3ccco3)CC2)c(OC)c1OC	/	-102*	0%	/	/
Cc1ccc(-n2c(SCC(=O)N3CCCCC3)nc(O)c(Cc3ccccc3)c2=O)cc1	/	-28	-4%	7%	/
Cc1ccc(-n2c(/C=C/c3ccc4c(c3)OCO4)nc3ccccc3c2=O)cc1	?	-102*	/	4%	10%
COc1ccc(Nc2nnc(SCC(=O)/C=C3/N(C)c4ccccc4C3(C)C)s2)cc1	?	-74*	20µM*	?	14µM*
Cc1cccc(-n2cnc3c(sc4nc(N5CCOCC5)c5c(c43)CCCC5)c2=O)c1	?	?	?	18µM*	?
CCN(CC)CC(O)Cn1c(C)c(-c2ccccc2)c2cc([N+](=O)[O-])ccc21 (stereo unspecified)	?	-68*	-12%	14µM*	?
COc1cccc(C2CC3(CC(C)(C)NC(=S)N3)Oc3cc(O)ccc32)c1 (stereo unspecified)	-21%	-37	-26%	?	?
COc1ccc(-c2sc3cc(OC)c(OC)cc3c2C#CCCO)cc1	/	-18	-23%	?	/
SMILES	Marburg entry inh	HCMV inh	FMDV antiviral	HCV inhibitor	Lassa entry inh
OCC(Cc1ccccc1)Nc1c2ccccc2nc2ccccc12 (stereo unspecified)	?	-63*	?	-13%	6%
COc1ccc(-c2cc(=O)c3c(OC)c(OC)c(OC)c(OC)c3o2)cc1OC	-49%	26	11%	?	-26%
COc1ccc2[nH]cc(C(=O)CCl)c2c1	/	-100*	28µM*	?	/
CCN(CC)S(=O)(=O)c1cc(C)ccc1NC(=S)Nc1cccnc1	11µM*	-69*	-9%	11µM*	?
Cc1cc(-c2ccnc(-n3ncc(C(=O)NCC4CCCN(C)C4)c3C3CC3)n2)c(C)s1 (stereo unspecified)	/	/	-3%	/	/
CCOC(=O)c1c(NC(=O)CSc2nccn2C)sc(C(=O)NC)c1C	13%[46.1 µM]	22	-7%	10µM*	14%
CC(=O)c1cccc(NC(=O)c2cc(C)nc3c2c(C)nn3-c2cccc(Cl)c2C)c1	/	-14	?	/	22%[46.1 µM]
O=Cc1cc2ccccc2nc1SCc1ccc(Cl)c(Cl)c1	2.2µM*	-92*	?	7%	?
Cn1nc(-c2ccc(N3CCCCC3)c(NC(=O)c3ccco3)c2)c2ccccc2c1=O	?	-29	0%	7.1µM*!	?
CCc1cc(CNC(=O)c2ccc(OC3CCN(CCc4ccccc4)CC3)cc2)on1	/	0	-12%	-28%	/
CCCCc1nc2ccccc2c(=O)n1NC(=O)c1c(O)c2c(n(CC(C)C)c1=O)CCCC2	16%	-79*	-25%	-2%	20%
CCCOc1ccc(CC2C(=O)Nc3ccc(Br)cc32)cc1 (stereo unspecified)	8%[46.1 µM]	-31	-11%	/	?
COc1ccc2c(=O)cc(-c3ccncc3)oc2c1OC	?	-38	-13%	11µM*	-18%[46.1 µM]
COC(=O)c1cc(C(=O)c2cc(Br)ccc2O)coc1=N	0%[46.1 µM]	10	-13%	6%	-24%[46.1 µM]
CSc1cccc(NC(=S)N(CCN(C)C)C(C)c2ccncc2)c1 (stereo unspecified)	/	?	44%	?	/
CC(CC(C#N)(c1ccccc1)c1ccccc1)N(C)C (stereo unspecified)	/	12	-23%	2%	/
COc1ccccc1C(=O)C1CCCN(Cc2cn[nH]c2C2CCCCC2)C1 (stereo unspecified)	?	33	-22%	15%	2%[46.1 µM]
CC(CCN1CCCCc2nc(C)c(C)cc21)=NO[C@@H](C)c1cn([C@H](CO)Cc2ccccc2)nn1	-12%[14.2 µM]	/	/	/	/
COc1ccc2nc(NC(=O)c3nc(S(=O)(=O)Cc4ccc(C)cc4)ncc3Cl)sc2c1	?	-100*	-9%	/	?
CCC(C#N)(CC)P(=S)(c1ccccc1)c1ccccc1	3%	-73*	-11%	1%	-4%
Fc1cccc(-n2cc(-c3ccccc3)c3c(=S)nc[nH]c32)c1	/	?	0%	?	/
O=C1OC(N2C(=O)CC[C@H]2C(=O)Nc2ccc3c(c2)OCO3)c2ccccc21 (stereo partly specified)	/	-15	2%	0.89µM*	/
CCn1c(-c2ccccc2F)nc2cc(NC(C)=O)cc(C(=O)NC(c3ccccn3)C(F)(F)F)c21 (stereo unspecified)	/	/	-10%	/	/
COc1ccc2[nH]cc(/C=C/C(=O)c3ccccc3)c2c1	?	3	60%	10µM*	?
COC(=O)[C@]12C[C@@H]3CCN(C(=O)N[C@@H]1c1ccccc1)[C@@]32C	76%[14.2 µM]	/	/	/	?
Cc1cc(C)n2nc(CNC(=O)c3cccc(Cl)c3)nc2n1	-9%[46.1 µM]	3	-11%	/	-4%[46.1 µM]
